Among the test systems are NCI-H23 lung; NCI-H226 lung; NCI-H322M lung; HOP-62 NSCLC; NCI-H460 lung; HOP-92 NSCLC; NCI-H522 lung; A549/ATCC NSCLC; 786-0 renal; COLO 205 colon.
What all share (assay): NCI-60 one-dose screen, 48 h (100 = growth as untreated, 0 = no growth, -100 = all killed)
Holding throughout (conditions): 10 µM unless noted

Compounds without any hit were thinned out: in the full panel of roughly 83,000, 20% have a hit.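 In brief: 96-well plates, 48 h treatment, single concentration, percent growth endpoint.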 A number with no mark means an inactive call. The source made the active and inactive calls. The calls were made as follows: active = growth percent below 10; inactive = the rest.

In the case of `C(=C\c1nccc2c1[nH]c1ccccc12)/c1ccccc1`, the growth in the assay with NCI-H23 lung is 34.3%; with NCI-H226 lung, 51.6%; in the assay on NCI-H322M lung, 29.9%; in the assay with HOP-62 NSCLC it was 40.7%; in the assay on NCI-H460 lung it was 4.91% (active); in the assay on HOP-92 NSCLC, 45.4%. For the same compound, the growth in the assay with NCI-H522 lung is 4.33% (active); in the assay on A549/ATCC NSCLC, 21.4%; in the assay with 786-0 renal, 35.8%; with COLO 205 colon, 3.43% (active).
Consider `O=C(O)COc1ccc(Cl)cc1C1CCCCC1`, for which the growth in the assay on NCI-H23 lung was 102%; in the assay with NCI-H226 lung, 92.8%; with NCI-H322M lung it was 101%; with HOP-62 NSCLC, 106%; with NCI-H460 lung, 96.3%; with HOP-92 NSCLC it was 111%. The growth was 99% with NCI-H522 lung, 93.2% in the assay with A549/ATCC NSCLC, 106% with 786-0 renal and 119% in the assay on COLO 205 colon.
Regarding `COc1cc(/C=C/c2cc(/C=C/c3ccc(O)c(OC)c3)n(-c3c(C)cccc3C)c(=O)n2)ccc1O`, the growth in the assay with NCI-H23 lung was 2.99% (active); in the assay with NCI-H226 lung it was 4.63% (active); in the assay with NCI-H322M lung, 15.9%; with HOP-62 NSCLC, -2.09% (active); with NCI-H460 lung it was 7.91% (active); in the assay with HOP-92 NSCLC, -3.15% (active). For the same compound, the growth in the assay with NCI-H522 lung is -10.2% (active); with A549/ATCC NSCLC it was 2.96% (active); in the assay on 786-0 renal it was 12.6%; in the assay with COLO 205 colon, -40.9% (active).
As to `COC[C@H](C)n1c(C2CCOCC2)nc2cnc3cc(-c4c(C)noc4C)c(OC)cc3c21`, the growth in the assay on NCI-H23 lung is 70.4%; in the assay on NCI-H226 lung it was 67%; with NCI-H322M lung, 50.4%; in the assay with HOP-62 NSCLC it was 39.8%; with NCI-H460 lung, 65.2%; with HOP-92 NSCLC, 37.1%. The growth in the assay with NCI-H522 lung was 34.4%; in the assay on A549/ATCC NSCLC, 45.6%; in the assay with 786-0 renal, 51.6%; in the assay on COLO 205 colon, 28.9%.
With `CN1CCN(c2ccc3nc(-c4ccc(OCCCCN5CCN(CCCCN6C(=O)c7cccc8cccc(c78)C6=O)CC5)cc4)[nH]c3c2)CC1`, the growth was 85.3% with NCI-H23 lung; 86.6% with NCI-H226 lung; 90.5% in the assay with NCI-H322M lung; 64.1% with HOP-62 NSCLC; 71.9% in the assay with NCI-H460 lung; -54.4% (active) in the assay with HOP-92 NSCLC. Moreover, the growth in the assay on NCI-H522 lung was 65%; in the assay with A549/ATCC NSCLC, 57.1%; in the assay on 786-0 renal it was 53%; in the assay with COLO 205 colon it was 77.8%.
Consider `CCCCCCN(CCCCCC)C(=N)c1ccnc2ccccc12`, for which the growth in the assay on NCI-H23 lung was 72.5%; with NCI-H226 lung, 89.2%; in the assay with NCI-H322M lung, 76%; with HOP-62 NSCLC, 100%; with NCI-H460 lung, 55.4%; in the assay with HOP-92 NSCLC it was 57.5%. Moreover, the growth was 71.7% with NCI-H522 lung, 78.4% in the assay on A549/ATCC NSCLC, 57% in the assay on 786-0 renal and -74.7% (active) in the assay with COLO 205 colon.
Turning to `CN(CCCCCl)P(=O)(OCc1ccc([N+](=O)[O-])o1)C(F)(F)c1ccc(CC(=O)NC[C@@H](O)/C=C\[C@@H](O)[C@H](CO)Cc2ccccc2)cc1` (stereo not given in full), the growth was 92.8% in the assay with NCI-H23 lung; 95.6% in the assay with NCI-H226 lung; 96.6% in the assay on NCI-H322M lung; 96.6% in the assay with HOP-62 NSCLC; 102% with NCI-H460 lung; 135% in the assay on HOP-92 NSCLC. The growth with NCI-H522 lung is -2.39% (active); in the assay on A549/ATCC NSCLC, 85.3%; in the assay with 786-0 renal, 107%; in the assay with COLO 205 colon, 103%.
Consider `CC(C)(O)c1cn(CCCCN2C(=O)C(=O)c3ccccc32)nn1`, for which the growth was 95.8% in the assay on NCI-H23 lung; 94.8% in the assay on NCI-H226 lung; 108% with NCI-H322M lung; 94.8% with HOP-62 NSCLC; 102% with NCI-H460 lung; 102% with HOP-92 NSCLC. Besides, the growth is 87.4% in the assay on NCI-H522 lung, 99.7% with A549/ATCC NSCLC, 98.3% in the assay on 786-0 renal and 112% in the assay with COLO 205 colon.
Regarding `NC(CSC(c1ccccc1)(c1ccccc1)c1ccc(Cl)cc1)C(=O)O` (stereo not given), the growth is 8.79% (active) in the assay with NCI-H23 lung; 47.2% in the assay with NCI-H226 lung; 36.5% in the assay on NCI-H322M lung; 27.5% with HOP-62 NSCLC; 7.15% (active) in the assay on NCI-H460 lung; -15.9% (active) in the assay with HOP-92 NSCLC. The growth in the assay on NCI-H522 lung is 5.69% (active); with A549/ATCC NSCLC it was -9.59% (active); with 786-0 renal, 25.6%; in the assay with COLO 205 colon, -13% (active).
Consider `Cc1cc(C)nc(SC2=C(Nc3cccc(Cl)c3C)C(=O)N(Cc3ccccc3)C2=O)n1`, for which the growth was 58.9% [30 µM] in the assay on NCI-H23 lung; 69.2% [30 µM] in the assay on NCI-H226 lung; 63.5% [30 µM] in the assay on NCI-H322M lung; 73% [30 µM] in the assay with HOP-62 NSCLC; 44% [30 µM] with NCI-H460 lung; 14.4% [30 µM] with HOP-92 NSCLC. In addition, the growth in the assay with NCI-H522 lung is 51.3% [30 µM]; in the assay on A549/ATCC NSCLC it was 27.3% [30 µM]; in the assay on 786-0 renal it was 61.8% [30 µM]; in the assay with COLO 205 colon it was 70.3% [30 µM].
With `COc1ccc(CN2c3ccccc3Oc3ccccc32)cc1O`, the growth was 33.8% with NCI-H23 lung; 93.9% in the assay with NCI-H226 lung; 56.3% in the assay on NCI-H322M lung; 42.1% with HOP-62 NSCLC; 13.3% in the assay with NCI-H460 lung; 32.8% in the assay on HOP-92 NSCLC. The growth in the assay on NCI-H522 lung was -33.2% (active); in the assay on A549/ATCC NSCLC it was 37.6%; in the assay with 786-0 renal it was 43.2%; in the assay with COLO 205 colon, 91.3%.
As to `O=C(COc1cccc(/C=C2\CSc3ccccc3C2=O)c1)Nc1nccs1`, the growth was 19.7% with NCI-H23 lung; 104% in the assay with NCI-H226 lung; 98.7% in the assay on NCI-H322M lung; 88.1% in the assay with HOP-62 NSCLC; 91.5% in the assay with NCI-H460 lung; -52% (active) with HOP-92 NSCLC. The growth in the assay on NCI-H522 lung was -60.3% (active); with A549/ATCC NSCLC, 95.1%; in the assay on 786-0 renal, 101%; with COLO 205 colon, 113%.
For `C=CC(=O)Nc1cccc(-c2nc(SC)nc(Nc3cccc(OC)c3)c2C#N)c1`, the growth is 81% in the assay with NCI-H23 lung; 70.9% with NCI-H226 lung; 94.5% with NCI-H322M lung; 85.5% in the assay with HOP-62 NSCLC; 86% with NCI-H460 lung; 29.5% in the assay on HOP-92 NSCLC. The growth is 58.7% in the assay with NCI-H522 lung, 57.3% in the assay with A549/ATCC NSCLC, 62.7% in the assay on 786-0 renal and 93.3% in the assay with COLO 205 colon.

The values above are taken from PubChem BioAssay (NCI).
